Screening results: PubChem, several laboratories
MEX-5 binding: C. elegans MEX-5 TCR-2 RNA binding activity; MEX-5/FITC-TCR2 RNA binding, fluorescence polarization; stronger effect = lower value; activity score (negative = inhibition of binding), % at 10 µM; 300,000 compounds, 0.38% hits; AID 1832;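 active = inhibition past about -25% in most replicates, and total fluorescence under double the plate's negative control median, limit read from the data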;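 note: 0% = DMSO and -100% = 5 µM competing unlabeled TCR2 RNA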
JMJD2C inh: blocks human GASC-1 demethylase activity | AID 2099 | inhibition, % at 2.35 µM | GST-JMJD2C(1-420) H3K9me3 demethylation, DELFIA europium | Q9H3R0 | 330,000 compounds, 0.069% hits;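 active = more than half of a compound's replicate wells show inhibition beyond 50%, single wells judged on their own value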;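 note: signal counts dimethyl H3K9 product captured on neutravidin plate; 0% = median of DMSO wells and 100% = 0.3 times that DMSO median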
Exocytosis inh: lytic granule exocytosis inhibition. 360,000 compounds, 0.66% hits. TALL-104 LAMP-1 surface exposure, flow cytometry; cells stimulated with thapsigargin and PMA. AID 651702. inhibition, % at 10 µM;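 active = inhibition above about 55%, limit read from the data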
m5-HT2A agonist: mouse HTR2A agonism via beta-arrestin recruitment; P35363; CHO-K1 mHTR2A beta-arrestin complementation, luminescence; percent of 30 µM serotonin response; activation, % at 7.6 µM; 360,000 compounds, 0.66% hits; AID 624169;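 active = activation above a run cutoff, the mean activation of all tested compounds plus 3 SD, cut at about 14% in these data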;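 note: 0% = plate median of compound wells and 100% = 30 µM serotonin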
VLA-4 inh: inhibition in a human VLA-4 binding assay; 330,000 compounds, 0.2% hits; inhibition, % (about 7 µM as worked out from the volumes in the protocol); VLA-4 expressing cells, ligand binding flow cytometry; P13612; in the data active = inhibition above about 50%
Target sequence (P13612 whole entry, looked up): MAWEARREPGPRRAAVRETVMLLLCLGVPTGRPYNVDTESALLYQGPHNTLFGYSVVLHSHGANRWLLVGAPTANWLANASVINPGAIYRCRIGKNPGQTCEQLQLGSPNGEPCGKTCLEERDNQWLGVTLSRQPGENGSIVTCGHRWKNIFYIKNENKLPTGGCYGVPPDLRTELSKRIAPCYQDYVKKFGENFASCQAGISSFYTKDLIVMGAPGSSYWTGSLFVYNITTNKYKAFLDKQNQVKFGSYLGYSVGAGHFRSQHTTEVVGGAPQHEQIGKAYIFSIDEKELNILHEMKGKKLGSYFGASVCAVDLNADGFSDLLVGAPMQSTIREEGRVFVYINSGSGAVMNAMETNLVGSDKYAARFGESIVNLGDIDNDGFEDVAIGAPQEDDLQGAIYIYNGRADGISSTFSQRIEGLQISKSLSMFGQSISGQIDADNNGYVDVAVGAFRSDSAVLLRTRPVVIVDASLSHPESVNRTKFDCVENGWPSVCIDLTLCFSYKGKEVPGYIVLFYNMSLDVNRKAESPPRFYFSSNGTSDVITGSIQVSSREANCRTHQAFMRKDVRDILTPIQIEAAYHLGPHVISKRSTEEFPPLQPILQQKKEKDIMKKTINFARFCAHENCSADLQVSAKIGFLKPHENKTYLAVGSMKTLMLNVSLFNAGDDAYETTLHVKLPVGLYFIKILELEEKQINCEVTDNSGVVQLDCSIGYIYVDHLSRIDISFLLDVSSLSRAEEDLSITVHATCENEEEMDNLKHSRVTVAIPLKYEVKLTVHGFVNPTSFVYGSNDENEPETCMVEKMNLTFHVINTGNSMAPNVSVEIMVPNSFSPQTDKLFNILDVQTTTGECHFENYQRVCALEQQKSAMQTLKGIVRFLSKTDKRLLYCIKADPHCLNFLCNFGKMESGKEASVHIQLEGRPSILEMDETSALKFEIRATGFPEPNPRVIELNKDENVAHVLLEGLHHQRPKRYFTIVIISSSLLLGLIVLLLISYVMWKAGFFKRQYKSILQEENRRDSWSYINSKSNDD
V-ATPase pH: alters yeast V-ATPase proton transport; response, % at 10 µM; 350,000 compounds, 0.37% hits; S. cerevisiae, pHLuorin cytosolic pH fluorescence; in the data active = response mostly above about 7.3%, no sharp cut-off; inactive = mostly below about 5.4%; note: actives read high
Granule exo CP1: blocks lytic granule exocytosis | TALL-104 cells, LAMP-1 externalization, flow cytometry; stimulated with PMA plus thapsigargin | AID 651954 | inhibition, % at 10 µM | 1,500 compounds, 11% hits | shares compounds with Exocytosis inh; in the data active = inhibition above about 60%;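 note: 0% = stimulated vehicle wells and 100% = unstimulated wells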
The depositor's hits bear a star; i = inactive; ? = inconclusive; nt = no result given; ! = not active in a repeat. Shown are actives, neighbours in structure and some others; about 2.2% of the full set was active somewhere.

SMILES	MEX-5 binding	JMJD2C inh	Exocytosis inh	m5-HT2A agonist	VLA-4 inh	V-ATPase pH	Granule exo CP1
COc1cc2c(cc1OC)C(C)N(C(=O)c1ccc(C)o1)CC2 (stereo not given)	-1	-3	-9	-2	-10	0	nt
C=CCOc1ccccc1CN1CCC(CO)(CCOc2ccccc2)CC1	0	-4	69*	-2	11	-5	-13
CC(CC(=O)N1CCN(c2ccccc2F)CC1)c1ccccc1 (stereo not given)	-2	-5	-3	1	-25	1	nt
Cc1ccc(S(=O)(=O)N2CCN(C(=S)NCc3ccc4c(c3)OCO4)CC2)cc1	-2	-3	75*	-3	3	0	-4
COc1ccc(C(=O)Nc2ccc3nc(N4CCOCC4)sc3c2)cc1OC	nt	3	-1	-6	-2	-1	nt
COCc1nc2ccccc2n1Cc1ccccc1	0	0	1	-6	-4	8	nt
COc1ccc(CNC(=O)C2CCN(C(=O)c3csc(Nc4ccc(C)cc4)n3)CC2)cc1	2	-9	58*	-2	0	0	-3
COc1ccc(-n2sc3ccccc3c2=O)cc1	nt	nt	84*	-5	nt	4	100*
COc1c(C(=O)NNC(=O)c2ccccc2)csc1Br	3	13	4	2	2	1	nt
COc1ccc(C(=O)Nc2cccc(C(C)=O)c2)cc1S(=O)(=O)N1CCOCC1	0	-13	-2	2	5	3	nt
O=C(O)c1cc(NC(=O)c2ccc(Cl)c([N+](=O)[O-])c2)cc(C(=O)O)c1	-4	-27	-3	-3	7	-1	nt
Cc1ccc(-c2csc(NC(=O)Cc3ccc(F)cc3)n2)o1	2	25	75*	-2	3	2	-13
Cc1ccc(NC(=O)CN(C)C(=S)NC2CC2)cc1	2	1	0	-2	-2	-3	nt
C/C=C/c1ccc(OCCOCCNCc2ccccc2)c(OC)c1	2	-5	70*	0	8	0	-5
CC(=O)Nc1ccc(NC(=O)CSc2nc3ccccc3c(=O)n2CCCN2CCOCC2)cc1	nt	5	20	6	0	1	nt
Cc1cccc(C)c1NS(=O)(=O)c1cc2c3c(c1)CCN3C(=O)CC2	-1	-16	1	1	13	1	nt
COc1ccc(-c2csc(NNC3=NCCCCC3)n2)cc1	1	39	nt	nt	0	nt	nt
CSc1cccc(NC(=O)c2cccc3cccnc23)c1	0	5	82*	6	-13	0	-14
CCOc1ccc2[nH]c(C)c(CN3CCN(C)CC3)c(=O)c2c1	3	17	68*	11	8	5	-11
NC(=O)c1ccsc1NC(=O)CCS(=O)(=O)c1ccc(F)cc1	1	0	4	4	5	0	nt
CN(C)C(=O)CCC(=O)N1CCCC(C(=O)c2ccc(C(F)(F)F)cc2)C1 (stereo not given)	1	0	-1	4	10	-4	nt
CC(C)(C)[C@@H]1CCC(=O)N(CC[C@H](Sc2ccc(Br)cc2)c2ccccc2)CC1	nt	7	65*	-2	9	-2	-5
Cc1cc(Cl)ccc1N=c1ssnc1Cl	5	12	8	2	6	1	nt
O=C(COC(=O)c1ccco1)NC1CCCC1	2	-15	72*	-3	-7	-4	-13
COCCN1CC(=O)N2C(c3cccc(OC)c3)c3[nH]c4ccccc4c3C[C@H]2C1=O (stereo not given in full)	-1	-6	0	3	18	-2	nt
SMILES	MEX-5 binding	JMJD2C inh	Exocytosis inh	m5-HT2A agonist	VLA-4 inh	V-ATPase pH	Granule exo CP1
CCN(Cc1ccc(C#CCCO)cc1)CC1CCCN(CCc2cccc(F)c2)C1 (stereo not given)	4	10	88*	-3	7	-2	-10
CCc1ccc(NC(=O)NCC2CCN(Cc3cccc(Cl)c3)CC2)cc1	1	11	61*	-6	10	1	-4
COc1cccc(-c2csc(NC(=O)Nc3ccccc3)n2)c1	3	-11	88*	6	2	1	-3
Cc1ccc(C)c(CN2C(=O)CSc3ccc(C(=O)NCC(C)CN4CCC(C)CC4)cc32)c1 (stereo not given)	0	-24	77*	-9	5	2	4
COc1ccc(CC(=O)Nc2cccc(C(C)=O)c2)cc1S(=O)(=O)N1CCOCC1	nt	6	100*	6	8	-1	-2
COc1ccc(CN2CCCC(CO)(Cc3ccc(F)cc3)C2)c(OC)c1OC (stereo not given)	-1	-1	61*	-3	16	0	-15
O=S(=O)(CCNC1CC1)NC1CCCCC1	nt	nt	-13	7	nt	0	nt
COc1cccc(-n2nc3c(=S)[nH]nc(C)c3c2C)c1	-7	8	1	1	8	3	nt
Cc1ncsc1CCOC(=O)c1cccnc1	-2	?	-1	-2	14	1	nt
CCCCCCSc1cccc(-c2nc3ccccn3c2NCc2ccccc2)c1	nt	-1	58*!	-5	7	-3	95*
N#C/C(=C/c1ccc(-c2ccc(S(N)(=O)=O)cc2)o1)C(=O)Nc1ccccc1	-10	-1	3	-2	4	-1	nt
COc1cccc(CN2CCC(C(=O)Nc3ccc(-c4cccc(C)c4)cc3)CC2)c1O	2	4	74*	-5	5	-3	3
N#Cc1ccc2sn(-c3ccccc3)c(=O)c2c1	nt	nt	52	-1	nt	0	nt
c1ccc(C2=NOC(c3nnc(-c4ccccc4)o3)C2)cc1 (stereo not given)	2	3	91*	-3	nt	-3	-13
Clc1nc(CN2CCCCC2)nc2sc3c(c12)CCCC3	2	-10	98*	-1	12	-2	-12
O=C(Nc1ccc2nc(-c3cccs3)c(-c3cccs3)nc2c1)N1CCOCC1	-4	9	101*	-2	7	6	99*
O=C(CSc1nc2ccccc2s1)N1c2ccccc2Sc2ccccc21	0	8	62*	-5	5	-4	2
CC(/C=C/c1ccco1)=N/NC(=O)CNc1ccccc1C	-2	-8	1	5	6	-2	nt
CCOC(=O)C1CCN(C(=O)c2cccc(S(=O)(=O)N3CCCc4ccccc43)c2)CC1	nt	nt	5	2	nt	6	nt
